Here are results for seven compounds from PubChem BioAssay (NCATS).

“And” between values parts separate entries of the source, which are not always exact repeats. Identical values can stand only once. Unmarked numbers belong to inactive results. Inconclusive results are not listed. The source made the active and inactive calls. Unless noted, calls come from the whole dose curve; as a rule, active = well fitted curve in the direction sought with a large enough effect; inconclusive = small, poorly fitted or top-dose-only effect, or another doubt; inactive = no such curve, though single readings can be large; an effect the other way counts as inactive or inconclusive.

The nature of assay [1]: Cell Viability - HUV-EC-C (AID 542). Note: % is set by controls: 0 for no effect and ±100 for the full control effect; nearly all actives have a fitted effect of over 35% in size. An outline of the steps: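 HUV-EC-C human vascular endothelial cells, 1000/well, exposed to compound for 40 hr at 37 °C in complete medium. Intracellular ATP was read by CellTiter-Glo luminescence. AC50 came from Hill-equation fits of concentration-response data.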
Assay [2] can be described thus: Cellular Toxicity (caspase-3) HepG2 (AID 654).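 Note: cells exposed to compound for 16 hours before reading; 0% = DMSO alone and 100% = caspase signal from 100 µM tamoxifen.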 An outline of the steps:
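HepG2 cells (1500/well) were treated 16 h at 37 °C in complete medium, then caspase 3/7 activity was read by Caspase-Glo luminescence. Data were normalized to DMSO and 100 uM tamoxifen; AC50 came from Hill-equation fits of qHTS concentration-response.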

A short description of assay [3]: Cellular Toxicity (caspase-3) MRC-5 (AID 659).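 Note: 0% = DMSO basal and 100% = 10 µM staurosporine.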 In outline: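 Concentration-dependent caspase 3/7 activation is measured in human normal lung fibroblasts (MRC-5) following 16-hour treatment. AC50 values come from standard Hill-equation modeling of luminescence normalized to DMSO and 10 uM staurosporine.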
Assay [4] can be described thus: Cellular Toxicity (caspase-3) Mesangial (AID 660).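 Note: cells exposed to compound for 16 h before the caspase read.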 In outline: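 Human renal glomerular mesangial cells, 1000/well, 5 h at 37 C before 16 h compound treatment. Caspase-Glo 3/7 luminescence after 20 min; normalized to DMSO and 100 uM tamoxifen, AC50 from Hill fit.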
Assay [5] is described as follows: Cellular Toxicity (caspase-3) Hek293 (AID 664).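 Note: cells exposed to compound for 16 h at 37 °C before readout.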 The note with it: HEK293 caspase-3 activation, DMSO = 0%, 100 µM tamoxifen = 100%; at 92.2 µM (top of the series). In outline: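 HEK293 cells in complete medium treated 16 h at 37 °C, then Caspase-Glo 3/7 luminescence read after 20 min at room temperature. Normalized to DMSO and 100 uM tamoxifen; AC50 from Hill fit of concentration-response.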

Assay [6] is described as follows: MultiTox-Fluor Cytotoxicity Assay - LYMP1-002 - Live Cells (AID 955). Note: % is set by controls: 0 for no effect and ±100 for the full control effect. In outline: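 Human lymphoblastoid LYMP1-002 cells, 2500/well, treated 16 h at 37 C in complete medium. Live-cell protease activity via GF-AFC fluorescence (Ex/Em 405/510) after 60 min reagent incubation; AC50 from Hill fits.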
Assay [7] is described as follows: Cell Viability - LYMP2-009 (AID 968).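 Note: 0% = DMSO alone and the full-kill end = tetraoctylammonium bromide at 92 µM; nearly all actives have a fitted effect of over 55% in size.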
Assay [8] can be described thus: Cell Viability - LYMP2-011 (AID 969).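 Note: 0% = DMSO only and full inhibition = 92 µM tetraoctylammonium bromide; nearly all actives have a fitted effect of over 60% in size.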 In outline:
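2500 cells/well in complete medium, compound-treated 24 h at 37 C. Viability read as intracellular ATP by CellTiter-Glo luminescence after 30 min at room temperature. AC50 from Hill fits of qHTS concentration-response data.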

Assay [9] in a line: Cell Viability - LYMP2-017 (AID 972). Note: % is set by controls: 0 for no effect and ±100 for the full control effect; nearly all actives have a fitted effect of over 55% in size. An outline of the steps: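 LYMP2-017 human lymphoblastoid cells (2500/well) settled 5 hr at 37 C, then exposed to compound 24 hr at 37 C in complete medium. Viability taken as intracellular ATP by CellTiter-Glo luminescence after 30 min at RT; AC50 from Hill fits.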
Assay [10] can be described thus: Cell Viability - LYMP2-025 (AID 976).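 Note: plate controls were DMSO only for no effect and tetraoctylammonium bromide control for full effect.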 An outline of the steps: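 Human lymphoblastoid LYMP2-025 cells, 2500/well, exposed 24 h at 37 C in complete medium in 1536-well qHTS. Viability as cellular ATP by CellTiter-Glo luminescence; AC50 from Hill fits of concentration-response data.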
Assay [11] is described as follows: Cell Viability - LYMP2-026 (AID 989). Note: % is set by controls: 0 for no effect and ±100 for the full control effect; nearly all actives have a fitted effect of over 50% in size. In outline: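 Human lymphoblastoid LYMP2-026 cells, 2500/well, exposed to compound 24 h at 37 C in complete medium. Viability as intracellular ATP by CellTiter-Glo luminescence; AC50 from Hill fits of qHTS concentration-response.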
Assay [12] concerns the target Vitamin D3 receptor (Homo sapiens) (UniProt P11473). Briefly: qHTS assay for small molecule agonists of vitamin D receptor signaling (AID 588543; calls by dose curve;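 note: 0% = DMSO basal and 100% = reference agonist control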). An outline of the steps: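 VDR-UAS-bla HEK293T cells, 2000/well, 2% charcoal-stripped FBS; compound titration 16 h at 37 C; CCF4 beta-lactamase ratio read. Normalized to 50 nM 1-alpha,25-dihydroxyvitamin D3 (100%) and DMSO; Hill fit gives EC50, efficacy.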

Assay [13] is described as follows: qHTS assay for small molecule activators of the p53 signaling pathway (AID 651743; active = well fitted activation curve with a large enough effect in the signal ratio, not every such curve was filed as active; the % refers to the signal ratio; note: % of control where 0% means no effect). The following applies: HCT-116 p53RE-bla, beta-lactamase FRET ratio, 16 h; activation: active compounds read high. In outline: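 Read-out is fluorescence intensity from the LiveBLAzer B/G FRET substrate, added for 2 hours at room temperature after HCT-116 p53RE-bla cells had been incubated with compounds for 16 hours at 37 C.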
Background: In qHTS, concentration-response curves come from the screen itself.

A short description of assay [14]: qHTS assay for small molecule disruptors of the mitochondrial membrane potential - 1 hr assay (AID 651754; calls by dose curve; note: nearly all actives have a fitted effect of over 35% in size; note: potency is the fitted concentration of half-maximal effect). In outline:
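HepG2 cells, attached overnight, were exposed to compound for 1 hr at 37C, then stained 30 min with a potentiometric dye. Ratio of red aggregate (590nm) to green monomer (535nm) fluorescence reports membrane potential; collapse shifts signal toward green.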

The nature of assay [15]: qHTS assay for small molecule agonists of the antioxidant response element (ARE) signaling pathway measured by Nrf2-dependant transcriptional activity (AID 720636; active = well fitted curve in the direction sought with a large enough effect in the repeat runs; an effect the other way counts as inactive or inconclusive;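 note: HepG2 cells with an ARE-driven luciferase reporter; % of control where 0% means no effect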). In outline:
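Reporter gene assay, HepG2 ARE-luc: 16 hr compound, 37 C, 5% CO2; read-out luciferase luminescence.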

The nature of assay [16]: qHTS assay for small molecule agonists of the antioxidant response element (ARE) signaling pathway measured by Nrf2-dependant transcriptional activity - cell viability counter screen (AID 720653; active = well fitted curve in the direction sought with a large enough effect in the repeat runs; an effect the other way counts as inactive or inconclusive; note: % is set by controls: 0 for no effect and ±100 for the full control effect). The note with it: ARE-bla HepG2 viability, CellTiter-Glo ATP luminescence, 16 h; active compounds read low. An outline of the steps: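 Cytotoxicity counter screen: intracellular ATP quantified by CellTiter-Glo luminescence in the same ARE-bla HepG2 plates, after 16 h compound exposure and a 2 h beta-lactamase substrate step.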

The nature of assay [17]: Cellular Toxicity (caspase-3) NIH 3T3 (AID 666).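 Note: caspase signal read after 16 h compound exposure; 0% = DMSO basal and 100% = 100 µM tamoxifen stimulation.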 In outline: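 Mouse NIH 3T3 fibroblasts (1000/well) treated 16 h at 37 C; caspase-3/7 activity measured by Caspase-Glo 3/7 luminescence after 20 min. Normalized to DMSO and 100 uM tamoxifen; AC50 from Hill fits.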
A short description of assay [18]: Cell Viability - LYMP1-003 - Assay at 40 hr (AID 964). Note: % is set by controls: 0 for no effect and ±100 for the full control effect; nearly all actives have a fitted effect of over 60% in size. An outline of the steps: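 LYMP1-003 human lymphoblastoid cells, 2500/well, preincubated 5 h at 37 C, then treated with compound for 40 h at 37 C. Intracellular ATP read by CellTiter-Glo luminescence after 30 min at room temperature; AC50 from Hill-equation fits.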
Assay [19] in a line: Cell Viability - LYMP2-004 (AID 966).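 Note: plate controls were DMSO only for no effect and tetraoctylammonium bromide control for full effect; nearly all actives have a fitted effect of over 65% in size.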 An outline of the steps:
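Lymphoblastoid LYMP2-004 cells, 2500 per well, were preincubated for 5 hr and then treated with compound for 24 h at 37 C in complete medium. Viability was read as cellular ATP by CellTiter-Glo luminescence, and AC50 values were taken from Hill fits to concentration-response data.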

The target in assay [20] is Nuclear receptor ROR-gamma (Homo sapiens) (UniProt P51449). Briefly: qHTS assay for small molecule antagonists of the retinoid-related orphan receptor gamma (ROR-gamma) signaling pathway (AID 651802). Note: nearly all actives have a fitted effect of over 60% in size. Note: potency is the fitted concentration of half-maximal effect. In outline: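 CHO cells with TET-inducible ROR-gamma and RORE-luciferase reporter, dosed then doxycycline-induced. After 16 h at 37C, One-Glo luminescence read; decreased signal indicates antagonism.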
Sequence of Nuclear receptor ROR-gamma (Homo sapiens) (P51449 whole entry, looked up): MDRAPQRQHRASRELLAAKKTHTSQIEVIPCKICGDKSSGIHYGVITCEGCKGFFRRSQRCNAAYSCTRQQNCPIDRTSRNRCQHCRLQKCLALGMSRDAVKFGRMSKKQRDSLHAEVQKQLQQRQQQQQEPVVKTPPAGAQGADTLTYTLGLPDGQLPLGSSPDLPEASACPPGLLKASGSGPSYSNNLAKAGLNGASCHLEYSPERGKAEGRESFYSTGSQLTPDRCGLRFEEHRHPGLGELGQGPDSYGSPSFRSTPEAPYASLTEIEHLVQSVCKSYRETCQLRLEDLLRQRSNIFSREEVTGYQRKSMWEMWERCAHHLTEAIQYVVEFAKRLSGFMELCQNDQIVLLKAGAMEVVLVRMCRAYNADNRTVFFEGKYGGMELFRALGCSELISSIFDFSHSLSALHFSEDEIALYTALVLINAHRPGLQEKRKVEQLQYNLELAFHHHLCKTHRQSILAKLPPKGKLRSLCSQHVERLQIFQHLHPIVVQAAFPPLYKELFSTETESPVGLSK

Sequence of Vitamin D3 receptor (Homo sapiens) (P11473 whole entry, looked up): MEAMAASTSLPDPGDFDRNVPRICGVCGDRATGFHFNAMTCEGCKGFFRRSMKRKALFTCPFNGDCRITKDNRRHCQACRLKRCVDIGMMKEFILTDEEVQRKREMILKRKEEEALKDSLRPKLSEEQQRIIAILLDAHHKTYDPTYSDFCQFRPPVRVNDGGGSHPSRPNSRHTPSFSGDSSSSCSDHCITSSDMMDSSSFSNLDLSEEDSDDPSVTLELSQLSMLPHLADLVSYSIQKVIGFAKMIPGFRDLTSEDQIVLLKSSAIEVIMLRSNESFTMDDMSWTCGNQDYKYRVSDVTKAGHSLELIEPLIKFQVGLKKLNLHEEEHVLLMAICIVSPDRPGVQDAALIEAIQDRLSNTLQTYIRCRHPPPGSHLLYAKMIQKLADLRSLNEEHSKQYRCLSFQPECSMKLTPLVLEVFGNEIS

As to `[O-][Cl+2]([O-])O`, the Potency result in [1], in assay [7], in [8], in assay [9], in [10] and in [11] was “inactive” throughout. Further, the Potency entry in assay [14] and in [15] was “inactive” throughout. Further, the call in assay [2], in assay [3], in [4], in assay [6] and in assay [12] was inactive. The caspase-3 activation in assay [5] was -0.13%. Further, the activation in assay [13] is 0.222%. Further, the max response in assay [16] is 27.9%.

Regarding `CC(C)OC(=O)Cc1ccccc1`, the Potency entry in assay [1], in [17], in assay [18], in assay [19], in [8] and in [10] was “inactive” throughout. The Potency entry in [11], in [14] and in [20] was “inactive” each time. Moreover, the result in [2], in assay [3], in assay [6] and in assay [12] was inactive. Besides, the caspase-3 activation in [5] is 0.719%. The activation in [13] was -2.84%. Moreover, the max response in [16] is -4.02%.

As for `N#CCc1ccccc1`, the Potency entry in [1], in assay [17], in [18], in assay [19], in [7] and in assay [8] was “inactive” throughout. Moreover, the Potency result in assay [9], in assay [10], in assay [11], in [14], in [20] and in assay [15] was “inactive” in each case. In addition, the result in assay [2], in [3], in assay [4] and in [6] was inactive. In assay [5], the caspase-3 activation was -1.14%. Besides, the activation in assay [13] was -0.84%. The max response in [16] is -1.59%.

Regarding `Nc1ccc([N+](=O)[O-])cc1[N+](=O)[O-]`, the Potency entry in [1], in assay [17], in [18], in assay [19], in assay [7] and in assay [8] was “inactive” in each case. The Potency result in assay [9], in assay [10], in assay [11] and in assay [15] was “inactive” in each case. The result in assay [3], in assay [4], in assay [6] and in assay [12] was inactive. For the same compound, the caspase-3 activation in [5] was -0.459%. The Potency was 18.8 µM (active) in assay [14] and 0.944 µM (active) in [20]. The max response in assay [16] is -10.3%.

Regarding `Cc1cc(Cl)ccc1O`, the Potency entry in assay [1], in assay [17], in [18], in [19], in assay [7] and in assay [9] was “inactive” in each case. Moreover, the Potency entry in [10], in [11], in [14] and in assay [15] was “inactive” each time. Besides, the call in assay [2], in assay [3], in assay [4], in assay [6] and in assay [12] was inactive. In [5], the caspase-3 activation is 0.112%. For the same compound, the activation in [13] was -0.272%. Besides, in assay [16], the max response is 10.4%.

`Nc1ccc(-c2ccccc2)cc1`: the Potency entry in assay [1], in assay [17], in assay [19], in assay [7], in assay [8] and in assay [9] was “inactive” each time. For the same compound, the Potency result in assay [10] and in assay [20] was “inactive” in each case. The result in assay [2], in assay [4], in assay [6] and in assay [12] was inactive. Moreover, the activation in assay [13] is -1.6%.

On to `CCSC(=O)N1CCCCCC1`, for which the Potency result in [1], in assay [17], in assay [19], in [7], in [8] and in assay [10] was “inactive” in each case. The Potency result in [11], in assay [14], in assay [20] and in assay [15] was “inactive” in each case. Moreover, the compound was classed as inactive in assay [3], in assay [4], in assay [6] and in assay [12]. In [5], the caspase-3 activation is 2.55%. Moreover, the activation in assay [13] is -3.15% and 2.49%. Besides, the max response in [16] was -5.76% and -1.37%.
